In PubChem BioAssay AID1745848 (National Center for Advancing Translational Sciences (NCATS), 2022):
About 940 (45%) of roughly 2,100 compounds were called active. Inconclusive results (about 48%) are left out. The set was probably picked from earlier hits. This is one part of the list. Values without a mark were called inactive. Calls follow the shape of the dose curve; as a rule, active = well fitted inhibition curve with a large enough effect; inconclusive = small, poorly fitted or top-dose-only effect; inactive = no such curve, though single readings can be large or run the other way.

Assay: Confirmatory qHTS for Inhibitors of ATXN expression; also: nearly all actives have a fitted effect of over 65% in size;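 as to activity change, negative = inhibition: 0% = DMSO vehicle wells and -100% = medium-only wells without cells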
Conditions: ATXN2-luciferase reporter cells, luminescence, 24 h; series mostly up to 11.5 µM; activity change, negative = inhibition: at the top concentration
Text: PI: Daniel Scoles Ph.D. University of Utah School of Medicine, Salt Lake City, Utah MLPCN Grant: NS073009 Spinocerebellar ataxia type 2 (SCA2) is a multisystem neurodegenerative disease caused by a dominantly acting mutation leading to expansion of a polyQ domain in the ataxin-2 protein (ATXN2). SCA2 patients develop progressive ataxia and later lose function in other neuronal systems. Prominent parkinsonian signs develop in some patients. Like many neurodegenerative disorders, no symptomatic or disease-modifying treatments are known. The primary objective of the proposed research is to identify compounds inhibiting ATXN2 expression and to test them for efficacy in SCA2 mouse models. We have developed a cell-based assay paired with an in vivo mouse model using identical luciferase expression constructs. This approach takes advantage of an ATXN2-luciferase transgene, with the luciferase gene flanked by the upstream and downstream portions of the ATXN2 gene. Here we describe a 5-7 dose quantitative high thoroughput screen (qHTS) for compounds lowering ATXN2 expression. We screened the NIH Molecular Libraries Small Molecule Repository (MLSMR) and NCGC's mechanistically annotated (MIPE) and drug repurposing (NPC) collections of compounds for lowering expression of an ATXN2-luciferase reporter in HEK-293 cells. The assay is a multiplexed cell viability assay to ensure target reduction in the absence of cytotoxicity. Secondary qHTS assays included a CMV-luciferase reporter expressed in HEK-293 cells as well as a biochemical assay using recombinant luciferase to detect inhibitors of the reporter enzyme. Compounds that inhibit ATXN2 expression but is not cytotoxic were selected for confirmatory and secondary screens.
PROTOCOL TABLE (as described by Inglese J, Shamu CE and Guy RK. 2007) SEQUENCE No. (e.g., 1, 2, 3, etc.); PARAMETER (e.g., Cells, Incubation, Reagent, etc.); VALUE; DESCRIPTION. 1; Cells; 4 uL; white, solid bottom, 1536-well Greiner assay plate. 2; Incubation; 2 hr; 37 degree C in 5% humidified CO2. 3; Compounds; 23 nL; Kalypsis pintool (Wako USA) equipped with a 1536-well pin head. 4; Incubation; 24 hr; 37 degree C in 5% humidified CO2. 5; Reagent; 1 uL; Gly-Phe-7-Amino-4-trifluoromethylcoumarin. 6; Incubation; 30 min; 37 degree C in 5% humidified CO2. 7; Detection; Fluorescence; ViewLux plate reader (PerkinElmer). 8; Reagent; 3 uL; SteadyGlo luciferase solution (Promega). 9; Incubation; 5 min; room temperature. 10; Detection; Luminescence; ViewLux plate reader (PerkinElmer). NOTES (numbers refer to Sequence numbers above) 1. […] expressing ATXN2-luciferase reporter were suspended in phenol-red free DMEM and dispensed in assay plates using a Multidrop Combi dispenser (Thermo Fisher Scientific). Wells containing medium only were plated on each plate, and values were used to normalize (100% inhibition) in the luciferase and CellTiter-Fluor assays. 2. Assay plates were incubated. Evaporation was prevented by covering assay plates with metal lids containing holes to allow gas diffusion. 3. Compounds were added in a dose response manner with the final concentrations of 57, 11.4, 2.28, 0.46, 0.091, 0.018, 0.0037 uM. Vehicle-only plates, with DMSO being pin-transferred to columns 5-48, were inserted uniformly at the beginning and the end of each library to monitor and record any shifts in assay performance. 5. 125 uM Gly-Phe-7-Amino-4-trifluoromethylcoumarin (MP Biomedicals) working concentration was used at a final concentration of 25 uM. 7. To assess cell viability; the assay plates were read using the ViewLux high-throughput CCD imager (PerkinElmer), wherein single end-point fluorescence measurement was acquired (excitation 405/10; emission 540/25 nm). 8. Detection reagent SteadyGlo Luciferase (Promega) was added to the assay plate. 10. Luminescence is then measured on the ViewLux imager equipped with a clear emission filter using a 2 sec exposure. […]
Potency is read from the fitted curve at half-maximal effect.

| SMILES | activity change, negative = inhibition | Potency |
| --- | --- | --- |
| O=C(Nc1ccccc1C(=O)Nc1nnc(C(F)(F)F)s1)c1ccccc1 | – | 1.78 µM (active) |
| Cc1ccc(NC(=O)CNc2cccc(Br)c2)cc1S(=O)(=O)N1CCOCC1 | -21.3% | – |
| COc1cccc(/C=N/NC(=O)c2nc(-c3ccccc3)cc(-c3ccccc3)n2)c1O | – | 1 µM (active) |
| CC(C)CCn1c(N)c(S(=O)(=O)c2cccs2)c2nc3ccccc3nc21 | – | 3.16 µM (active) |
| CC(C)(C)c1cc[n+](C2=C([O-])c3ccccc3C(=O)/C2=N\S(=O)(=O)c2cccs2)cc1 | – | 1.12 µM (active) |
| O=C(Cn1cnc([N+](=O)[O-])c1)Nc1cc(Oc2ccc(Cl)cc2Cl)cc([N+](=O)[O-])c1 | – | 2.82 µM (active) |
| COc1cc(-c2cnc3c(NC=O)cc(-c4cccc(C(F)(F)F)c4)cn23)cc(OC)c1OC | – | 12.6 µM (active) |
| O=c1cc(-c2cccnc2)oc2c1ccc1ccccc12 | – | 3.55 µM (active) |
| C(=N\Nc1ccc2nncn2n1)/c1ccccn1 | – | 17.8 µM (active) |
| COc1ccc(-c2nn(-c3ccccc3)cc2C(=O)NC(=S)NNC(=O)c2ccncc2)cc1 | – | 15.8 µM (active) |
| C/C(=N\NC(=O)c1cc(-c2cccnc2)nc2ccccc12)c1ccc(O)cc1O | – | 2.51 µM (active) |
| Cc1cc(Br)c(OCc2ccc(C(=O)N/N=C3\CC4CC=CC34)cc2)c(Br)c1 (stereo unspecified) | – | 28.2 µM (active) |
| CNc1ccc(Br)cc(C(=O)/C=C/c2ccc3c(c2)OCO3)c1=O | 7.11% | – |
| CCN(CC)S(=O)(=O)c1cccc(NC(=O)Nc2cccc(C(F)(F)F)c2)c1 | – | 1.78 µM (active) |
| COc1ccc(/C=C/C(O)=C2/C(=O)N(C)C3(C)CC2c2ccccc2O3)cc1 (stereo unspecified) | – | 20 µM (active) |
| C(=NN1CCCCCC1)c1ccc2ccccc2n1 | -96.8% [at 57.5 µM] | – |
| COc1ccc(-c2csc(N(CCCN3CCOCC3)C(=O)c3ccco3)n2)cc1 | – | 3.16 µM (active) |
| N#C/C(=C\C=C\c1ccccc1[N+](=O)[O-])C(=O)NC1CCCCC1 | – | 17.8 µM (active) |
| CC(=O)c1ccc(N2CCN(CC(O)COC(c3ccccc3)c3ccccc3)CC2)cc1 (stereo unspecified) | -21.7% | – |
| CC(=O)NC(c1cccc([N+](=O)[O-])c1)c1ccc2cccnc2c1O (stereo unspecified) | – | 0.562 µM (active) |
| Oc1ccc2ccccc2c1/C=C/c1ccc2c(Br)cc(Br)c(O)c2n1 | – | 12.6 µM (active) |
| CC(=O)Nc1cccc(-c2ccnc3c2CC(C)(C(=O)Nc2ccc(Cl)cc2)O3)c1 (stereo unspecified) | – | 10 µM (active) |
| COC(=O)c1ccc(N2CCOCC2)c(NC(=O)Nc2cccc(OC)c2)c1 | -5.44% | – |

| SMILES | activity change, negative = inhibition | Potency |
| --- | --- | --- |
| Cc1nnc(N/N=C/c2ccccn2)[nH]c1=O | – | 1.41 µM (active) |
| O=C(CC1NCCc2ccccc21)Nc1ccc(Cl)cc1 (stereo unspecified) | 7.55% | – |
| COc1ccc(C(=O)c2sc(Nc3ccccc3)nc2N)cc1OC | – | 28.2 µM (active) |
| O=C(CN1C(=O)c2ccccc2S1(=O)=O)c1ccc(Cl)cc1Cl | – | 0.891 µM (active) |
| CC(=O)Nc1ccc(NC2=Nc3ccccc3N3C2=Nc2c(c(C)nn2-c2ccccc2)C3c2ccccc2)cc1 (stereo unspecified) | – | 1.26 µM (active) |
| Cc1cc(C)cc(NC(=O)CSc2nc3nc(C)cc(C)c3c(=O)[nH]2)c1 | – | 28.2 µM (active) |
| Cc1cc2sc3ccc(C#CC4(O)CCCCC4)cc3c(=O)c2cc1C | -96.9% [at 57.5 µM] | – |
| Cc1ccn2c(Nc3ccccc3)c(-c3ccccn3)nc2c1 | – | 0.708 µM (active) |
| CSc1nc(C)cc(OCC(=O)N/N=C/c2ccccc2O)n1 | – | 2 µM (active) |
| COc1ccccc1C(=O)Nc1nc(-c2ccc(S(=O)(=O)N3CCOCC3)cc2)cs1 | – | 3.98 µM (active) |
| CCOC(=O)c1c(NC(=O)/C=C/C(=O)O)sc(C)c1-c1ccc(Cl)cc1 | – | 25.1 µM (active) |
| CC1=CC(C)(C)Nc2ccc(OC(=O)CN3C(=O)CCC3=O)cc21 | – | 3.55 µM (active) |
| Cn1nccc1C(=O)N1CCCC(C(=O)c2cccc3ccccc23)C1 (stereo unspecified) | -6.41% [at 57.5 µM] | – |
| COc1cc(/C=N\NC(=O)CC#N)ccc1OC/C=C/c1ccccc1 | – | 28.2 µM (active) |
| Cn1c(/C=C/c2ccc(Cl)cc2Cl)c([N+](=O)[O-])c(=O)n(C)c1=O | – | 11.2 µM (active) |
| CCOc1cc(CNCCO)cc(Br)c1OCc1ccccc1 | – | 12.6 µM (active) |
| COc1ccccc1NS(=O)(=O)c1cccc(C(=O)N/N=C/c2ccc([N+](=O)[O-])o2)c1 | – | 11.2 µM (active) |
| N#Cc1c(N)n(C2OC(CO)C(O)C2O)c2ncnc(N)c12 (stereo unspecified) | – | 0.398 µM (active) |
| O=C(CNc1ccc(F)cc1)N/N=C/c1c(O)ccc2ccccc12 | – | 3.16 µM (active) |
| O=C(Nc1cccc2cccnc12)c1csc(COCCO)n1 | -22.5% [at 57.5 µM] | – |
| COc1ccccc1C(CCNCc1ccccc1)c1ccc(OC(C)C)cc1 (stereo unspecified) | – | 3.98 µM (active) |
| CC(C)Nc1nc(-c2ccccn2)nc(-c2ccccc2)c1C#N | -21.5% [at 57.5 µM] | – |
| O=C(CCCN1C(=O)/C(=C/c2ccccc2Cl)SC1=S)Nc1ccccn1 | – | 11.2 µM (active) |
